This is a sample that favours compounds with a hit; in the whole collection about 2.6% have one here.
PMP22 txn – Cell-based coincidence reporter assay to measure PMP22 gene transcription in S16 Pmp22-F2sN cells - Primary screen; 2% of 43,000 active; Potency, µM (doses to about 57.5 µM), for the others: at the highest dose activity change, negative = inhibition, hits mostly inhibitors; AID 1508649, 2021; S16 Pmp22-F2sN Schwann cells, FLuc/NLuc coincidence luminescence, 24 h; active = clear falling dose curves in both reporters; inconclusive = both reporters move, but less clearly or upward; inactive = either reporter flat; the % is the NLuc reporter signal; note: potency is the fitted concentration of half-maximal effect; % is set by controls: 0 for no effect and ±100 for the full control effect
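S16(c9) Schwann cells with FLuc/NLuc coincidence reporter in the Pmp22 3' UTR; compounds pin-transferred, 24 h at 37C. Dual-luciferase read: FLuc first, then NLuc after Stop&Glo, each 10 min at room temperature.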
S16 viability – Cell viability qHTS assay in S16 Pmp22-F2sN cells. S16 Pmp22-F2sN Schwann cells (luciferase reporters placed in the Pmp22 gene) viability, CellTiter-Glo, 24 h. Potency, µM (highest dose often 57.5 µM), without a hit: at the top dose activity change, negative = cytotoxicity, actives largely listed as cytotoxic. 0.48% of 43,000 active. AID 1508642, 2021; note: potency is the fitted concentration of half-maximal effect; % is set by controls: 0 for no effect and ±100 for the full control effect; nearly all actives have a fitted effect of over 65% in size
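S16 Schwann cells carrying the Pmp22-F2sN reporter, seeded in 1536-well format, were exposed to library compounds for 24 h at 37C. Viability was read as CellTiter-Glo luminescence after 15 min at room temperature.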
pS6 MEF inh – Acumen qHTS Assay for Inhibitors of the mTORC1 Signaling Pathway in MEF (Tsc2-/-, p53-/-) Cells: Sytravon | AID 493208, 2011 | Tsc2-/- p53-/- MEF, phospho-rpS6 immunofluorescence/PI, 24 h | 0.78% of 44,000 active | Potency, µM (highest dose often 38.3 µM), for inactives: at the top dose activity change, negative = inhibition, most hits filed as inhibitors;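 note: potency is the fitted concentration of half-maximal effect; plate controls were DMSO for no effect and rapamycin for full effect; nearly all actives have a fitted effect of over 50% in size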
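Immunofluorescence of rpS6 phosphorylation in Tsc2-/-, p53-/- MEFs after 24 h compound exposure, normalized to propidium iodide signal. Activity is expressed as % positive cells, thresholded with 7.5 nM rapamycin.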
OvCa metastasis – Primary qHTS assay for Inhibitors of ovarian cancer metastasis using an organotypic tumor microenvironment (TME) model; AID 1963576, 2024; Potency, µM (doses to about 45.8 µM), without a hit: at the highest dose activity change, negative = inhibition, hits mostly inhibitors; 0.1% of 46,000 active; SKOV3ip1-GFP adhesion/invasion on 3D omental model, fluorescence;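 note: potency is the fitted concentration of half-maximal effect; plate controls were DMSO wells for no effect and tomatine positive control wells for full effect; nearly all actives have a fitted effect of over 65% in size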
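A 3D layer of primary human omental fibroblasts, mesothelial cells, fibronectin and collagen I, grown 48 hr, received SKOV3ip1-GFP cells in serum-free medium plus compounds at 0.36-46 umol/L. After 2 hr RT and 16 hr 37 C, fixed adherent GFP cells were counted; normalized to DMSO and tomatine.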
NLuc sat counter – Biochemical NLuc saturation counterscreen for small molecule modulators of PMP22 gene expression - Nano-Glo assay; shares compounds with PMP22 txn; Secreted NLuc enzyme (filtered S16 cell medium), Nano-Glo luminescence; Potency, µM (series often up to 57.5 µM), for the others: at the top dose activity change, negative = inhibition, usual class: inhibitors; 4% of 690 active; AID 1508638, 2021; note: potency is the fitted concentration of half-maximal effect; % is set by controls: 0 for no effect and ±100 for the full control effect
NLuc Km counter – Biochemical coelenterazine-based NLuc counterscreen for small molecule modulators of PMP22 gene expression - Km assay; secreted NLuc enzyme, coelenterazine luminescence, Km conditions; AID 1508639, 2021; 5% of 690 active; Potency, µM (doses to about 57.5 µM), inactives show at the highest dose activity change, negative = inhibition, usual class: inhibitors; shares compounds with PMP22 txn; note: potency is the fitted concentration of half-maximal effect; % is set by controls: 0 for no effect and ±100 for the full control effect
FLuc ctr PMP22 – Biochemical FLuc counterscreen for small molecule modulators of PMP22 gene expression | shares compounds with PMP22 txn | purified P. pyralis FLuc, luminescence, 10 min | Potency, µM (doses to about 57.5 µM), for inactives: top-dose activity, negative = inhibition, usual class: inhibitors | 690 tested, under 10 active | AID 1508640, 2021; note: % of control where 0% means no effect
Target sequence (P08659 whole entry, looked up): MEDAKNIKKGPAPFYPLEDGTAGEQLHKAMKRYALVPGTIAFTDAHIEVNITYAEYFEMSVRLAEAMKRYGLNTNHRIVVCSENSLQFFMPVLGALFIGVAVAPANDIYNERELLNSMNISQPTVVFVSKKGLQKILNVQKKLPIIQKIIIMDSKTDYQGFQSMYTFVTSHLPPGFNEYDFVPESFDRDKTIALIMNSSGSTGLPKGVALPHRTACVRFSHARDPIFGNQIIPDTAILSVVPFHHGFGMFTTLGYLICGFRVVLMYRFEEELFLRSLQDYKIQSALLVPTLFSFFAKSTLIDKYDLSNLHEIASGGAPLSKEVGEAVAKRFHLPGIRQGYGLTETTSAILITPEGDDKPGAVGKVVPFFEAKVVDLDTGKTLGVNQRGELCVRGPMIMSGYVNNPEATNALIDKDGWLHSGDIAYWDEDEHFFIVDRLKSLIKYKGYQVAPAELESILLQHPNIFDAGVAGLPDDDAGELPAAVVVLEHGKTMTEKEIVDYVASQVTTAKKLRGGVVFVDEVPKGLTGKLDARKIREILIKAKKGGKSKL
S16 F2sN tox cnf – Cell viability qHTS assay in S16 Pmp22-F2sN cells - Confirmatory screen. shares compounds with PMP22 txn. S16 Schwann cells viability, CellTiter-Glo ATP luminescence, 24 h. Potency, µM (highest dose often 57.5 µM), for the others: at the highest dose activity change, negative = viability loss, most hits filed as cytotoxic. 7% of 690 active. AID 1508641, 2021; note: potency is the fitted concentration of half-maximal effect; % is set by controls: 0 for no effect and ±100 for the full control effect
PMP22 txn cnf – Cell-based coincidence reporter assay to measure PMP22 gene transcription in S16 Pmp22-F2sN cells - Confirmatory screen; shares compounds with PMP22 txn; S16 Schwann cells Pmp22-F2sN, dual luciferase, 24 h; Potency, µM (top dose mostly 57.5 µM), for inactives: at the highest dose activity change, negative = inhibition, hits mostly inhibitors; 22% of 690 active; active = clear falling dose curves in both reporters; inconclusive = both reporters move, but less clearly or upward; inactive = either reporter flat; the % is the FLuc reporter signal; note: potency is the fitted concentration of half-maximal effect
PMP22 prot conf – Cell-based HiBiT reporter assay to measure PMP22 protein expression in S16 Pmp22-HiBiT cells - Confirmatory screen; 95 tested, under 10 active; shares compounds with PMP22 txn; AID 1508647, 2021; Potency, µM (titrated, usually from 27.9 µM), inactives show at the top dose activity change, negative = inhibition, usual class: inhibitors; S16 Schwann cells Pmp22-HiBiT, luminescence, 48 h
Target sequence (P25094 whole entry, looked up): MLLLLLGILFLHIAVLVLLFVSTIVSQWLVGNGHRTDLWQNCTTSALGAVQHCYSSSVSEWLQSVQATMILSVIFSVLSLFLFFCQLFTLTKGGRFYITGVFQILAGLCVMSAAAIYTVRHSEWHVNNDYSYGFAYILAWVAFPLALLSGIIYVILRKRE
Starred values were filed as active, the others as inactive; i = inactive; ? = inconclusive; . = not tested or not shown; [ ] = dose if it differs, or a comment. Unless noted, calls come from the whole dose curve; as a rule, active = well fitted curve in the direction sought with a large enough effect; inconclusive = small, poorly fitted or top-dose-only effect, or another doubt; inactive = no such curve, though single readings can be large; an effect the other way counts as inactive or inconclusive.

SMILES	PMP22 txn	S16 viability	pS6 MEF inh	OvCa metastasis	NLuc sat counter	NLuc Km counter	FLuc ctr PMP22	S16 F2sN tox cnf	PMP22 txn cnf	others
CCCCn1c(=O)c2oc3ccccc3c2n(CC(=O)Nc2ccc(CC)cc2)c1=O	14µM*	14%	1%	-1%	-10%	5%	-12%	-4%	?
Cc1cccc(C(=O)Nc2cccc(C(=O)OCc3cc(=O)n4nc(C(C)C)sc4n3)c2)c1	13µM*	-7%	13%	30%	2%	0%	?	-15%	30%
COCCN1Cc2cccc(C(=O)Nc3ccc(Cl)cc3Cl)c2C1=O	19µM*	-26%	-9%	i	?	?	-8%	8%	-44%
COc1ccc(-c2c(C)nn3c(C(F)(F)F)cc(-c4ccc(Br)cc4)nc23)cc1	-15%	-8%	-2%	5%	.	.	.	.	.
CC(C)C(C)C=CC(C)C1CCC2C3=CC=C4CC(O)CCC4(C)C3CCC21C (stereo not drawn)	.	.	.	-5%	.	.	.	.	.
Cc1c(C(=O)Nc2ccccc2Cl)oc2ccc(S(=O)(=O)N3CCCCC3)cc12	14µM*	2%	-4%	i	-1%	2%	4%	-4%	?
COc1ccc(C)cc1NC(=O)c1nnn(CC(=O)Nc2c(C)cccc2C)c1N	9.2µM*	1%	-5%	-8%	1%	5%	1%	?	?
C[C@](Cc1c[nH]c2ccccc12)(NC(=O)OC1C2CC3CC(C2)CC1C3)C(=O)NC[C@H](NC(=O)CCC(=O)O)c1ccccc1 (stereo partly drawn)	.	.	.	2%	.	.	.	.	.
COc1ccc(NC(=O)N2CCc3c(sc4c3CCCC4)C2c2ccc(F)cc2)cc1 (stereo not drawn)	15µM*	?	20%	-1%	-12%	-13%	2%	?	-30%
COc1cc(OC)cc(-c2ccc3ncc4ccc(=O)n(-c5ccc(N6CCNCC6)c(C(F)(F)F)c5)c4c3c2)c1	.	.	.	7%	.	.	.	.	.
CCC(C)NC(=O)C1CCN(C(=O)c2cc3sccc3n2Cc2ccc(Cl)cc2)CC1 (stereo not drawn)	8.9µM*	?	0%	-7%	?	?	11%	?	14µM*	PMP22 prot conf=1.6µM*
Cc1ccc(NC(=O)Cn2cc(C(=O)C3CCCCC3)c3ccccc32)c(C)c1	?	-27%	1%	4%	.	.	.	.	.
CCC(=O)N1CCc2cc(Br)cc(S(=O)(=O)N3CCCC(C(=O)NCc4cccc(OC)c4)C3)c21 (stereo not drawn)	14µM*	18%	-3%	11%	-17%	5%	7%	-21%	-41%
CSc1cccc(Nc2ncc3cc(-c4c(Cl)cccc4Cl)c(=O)n(C)c3n2)c1	.	.	.	-6%	.	.	.	.	.
COc1cc(NC(=O)c2ccc(-c3ccc(Cl)cc3)o2)cc(OC)c1	.	.	.	-4%	.	.	.	.	.
CCOC(=O)c1ccc(NS(=O)(=O)c2cc(Br)cc3c2N(C(C)=O)C(C)C3)cc1 (stereo not drawn)	?	0%	1%	i	.	.	.	.	.
O=C(NCCCN1CCN(c2ccccc2F)CC1)C1COc2ccccc2C1 (stereo not drawn)	-22%	-3%	-1%	6%	.	.	.	.	.
CON(C)C(=O)N1N=C(c2cc(F)ccc2F)S[C@]1(CCCN)c1ccccc1	.	.	.	3%	.	.	.	.	.
CCOC(=O)[C@@H](N)Cc1ccc(-c2cc(O[C@H](c3ccc(Cl)cc3-n3ccc(C)n3)C(F)(F)F)nc(N)n2)cc1	.	.	.	-12%	.	.	.	.	.
CCOc1ccccc1NC(=O)c1c(NCc2sccc2C)sc2c1CCCCC2	?	6%	0%	-12%	.	.	.	.	.
CCCCn1c(-c2ccc(C)cc2)c(C)n2c3c(=O)n(C)c(=O)n(C)c3nc12	?	?	-3%	-9%	.	.	.	.	.
O=C(NCCCN1CCN(c2ccccc2)CC1)c1ccc2nc(CCc3ccccc3)oc2c1	19µM*	?	0%	?	-15%	-6%	-6%	-26%	?
Cn1c(=O)c2c(nc(N3CCOCC3)n2Cc2ccccc2)n(C)c1=O	-7%	11%	0%	i	.	.	.	.	.
COc1ccc(OC)c(C2CC(=O)c3c([nH]c(C(=O)OCC4CCCCC4)c3C)C2)c1 (stereo not drawn)	-14%	?	?	-20%	.	.	.	.	.
CN(C1CCCCC1)S(=O)(=O)c1ccc2c(c1)c(=O)c(C(=O)NCc1ccc(Cl)cc1)cn2C	?	-1%	0%	-7%	-1%	7%	7%	-11%	-31%
Cc1nnc(N2CCCC(C(=O)Nc3ccccc3C(F)(F)F)C2)c2nn(-c3ccccc3)c(C)c12 (stereo not drawn)	13µM*	28µM*	-8%	?	-19%	-2%	4%	?	?
COc1cc(/C=C(\C#N)c2nc3ccccc3[nH]2)ccc1OCc1ccccc1F	13µM*	5%	3%	-10%	?	?	-5%	-2%	?
Cc1cc(N2CCN(C)CC2)nc2ccc(NC(=O)Nc3ccc(Cl)cc3)cc12	?	-26%	1%	4%	.	.	.	.	.
CCN(C(=O)CSc1nc(-c2ccccc2)no1)c1cccc(C)c1	13µM*	-8%	6%	-22%	19µM*	4.8µM*	-13%	?	35%

Screening data: PubChem, National Center for Advancing Translational Sciences (NCATS)
